# Compound activity from PubChem BioAssay.
# In the library only some 1.9% were active in any assay of this set; here they are far more common.
# TNF death inh: inhibitors of TNF-alpha induced necroptosis in Jurkat FADD-/- cells; Jurkat FADD-/- TNF necroptosis rescue, ATP luminescence, 24 h; 0 = TNF only, 100 = no-TNF cells; activation (protection from cell death), % at 10 µM; 220,000 tested, 0.068% active; AID 463075;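 active = activation, meaning protection from cell death, of at least 50% relative to plate controls; inactive = activation below 50%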;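 note: necroptosis triggered by 40 ng/mL TNF-alpha added together with compound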
# L929 necroptosis: L929 zVAD cell death inhibition | viability rescue, % at 10 µM | 220,000 tested, 0.38% active | AID 1377 | L929 zVAD necroptosis rescue, ATP luminescence, 24 h; with zVAD 60 µM;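 active = activation, scaled between plate controls, above about 75%, limit read from the data; inactive = activation under that limit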
# Hsp70 act: transcriptional activators of Hsp70; HeLa Hsp70 promoter luciferase reporter, luminescence; scaled: vehicle 0, proteasome-inhibitor control 100%; activation, % at 10 µM; 200,000 tested, 0.04% active; AID 1203;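 active = activation above the mean across all tested compounds plus 3 SD, cutoff set per campaign, cut at about 5.5% in these data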
# HSF-1 act: increases HSF-1 driven luciferase reporter signal; NIH3T3-HGL HSF-1 luciferase reporter, MG132, 8 h; 100% = twice DMSO control signal; activation, % at 9 µM; 300,000 tested, 1.7% active; AID 504408;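 active = mean replicate activation of at least 50% with a set share of replicates each reaching 50%; inconclusive = only one of those two conditions met; inactive = mean below 50% and too few replicates reaching it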
# Hits are given with their value; . = inactive; ? = inconclusive; / = no result shown.
SMILES,TNF death inh,L929 necroptosis,Hsp70 act,HSF-1 act
Cc1ccc(C=Nc2ccccc2C(N)=O)o1,.,.,.,60.1
Cc1ccccc1-c1noc(-c2ccc(O)cc2)n1,.,.,.,53.0
O=C(/C=C/Nc1ccc(F)cc1)c1cccs1,.,.,.,65
COc1ccc(NC(=O)c2cc3ccccc3o2)cc1,.,.,.,54.9
CS(=O)(=O)c1ccc(C(=O)OCC(=O)c2ccc(Cl)s2)cc1,/,/,/,.
O=C(O)c1cnn(-c2nc(-c3cccc([N+](=O)[O-])c3)cs2)c1C(F)(F)F,/,/,/,62.7
CCCCCCCC(=O)NNC(=O)Cc1ccccc1,.,.,.,.
Cc1ccc(C(=O)C(C)OC(=O)Cn2[nH]c(=O)c3ccccc3c2=O)cc1C (centres undefined),/,/,/,.
O=C1CC2c3ccccc3C1C1C(=O)N(CCc3ccccc3)C(=O)C21 (centres undefined),.,.,.,.
O=C(CCn1cccc1)NCc1ccc(Cl)cc1,.,.,.,.
Cc1ccc(CNC(=O)Cc2ccc(Br)cc2)cc1,/,/,/,.
CCOCCCNC(=O)CSc1nnc(-c2ccc(S(=O)(=O)N3CCCC3)cc2)n1C,/,/,/,.
COC(=O)c1c(NC(=O)c2ccc([N+](=O)[O-])o2)sc2c1CCN(C(C)C)C2,/,/,/,169.4
CCCc1ccc(OCc2nc(-c3ccc(NC(=O)c4cccs4)cc3)no2)cc1,.,.,.,58
Nc1c(C(=O)c2ccccc2)sc2nsc(SCCN3CCOCC3)c12,.,.,/,60
Nc1nnc(SCCCOc2ccc(F)cc2)s1,/,/,/,.
O=C(Nc1ccc(N2CCOCC2)cc1)c1ccc(Br)o1,/,/,/,.
CC(=O)c1ccc(NC(=O)CN2C(=O)COc3ccc(S(=O)(=O)N4CCCC4)cc32)cc1,/,/,/,.
CC(=O)Oc1ccc(-c2cccc(C(=O)OCC(=O)N(C)c3ccccc3)c2)cc1,.,.,.,90.1
Cc1cccc(C)c1NC(=O)c1ccc([N+](=O)[O-])s1,.,.,.,?
CCOc1ccc2nc(NC(=O)c3cnccn3)sc2c1,.,.,.,98.5
CC(NCCc1ccc(S(N)(=O)=O)cc1)C(=O)NCCc1ccc(F)cc1 (centres undefined),/,/,/,.
CSc1nc(N2CCOCC2)nc2ccc(C)cc12,/,/,/,.
O=C(NCc1ccccc1)c1nc(S(=O)(=O)Cc2ccccc2)ncc1Cl,/,/,/,147.1
CSC(=O)CC(=O)NC(=O)c1ccccc1,.,.,.,.
SMILES,TNF death inh,L929 necroptosis,Hsp70 act,HSF-1 act
CCn1c(/C=C/c2c[nH]c3ccccc23)nc2ccccc2c1=O,.,.,.,81.5
Nc1nncn1C(=O)CCc1ccccc1,.,.,.,.
O=C1OC(/C=C/c2ccccc2)=NC/1=C/C=C/c1ccccc1,.,.,.,111.8
O=C(O[C@H]1[C@H](Oc2ccccc2COC(=O)C2(O)C=CCCC2=O)O[C@H](CO)[C@@H](O)[C@@H]1O)c1ccccc1 (some centres undefined),/,/,/,.
NS(=O)(=O)c1ccc(N/N=C/c2ccc3c(c2)OCO3)c([N+](=O)[O-])c1,.,.,.,.
Cc1ccc2c(c1)N=C(c1ccccc1)CC(C(Cl)Cl)=N2,.,.,/,61
Cc1ccc(C)c(CNC(=O)Nc2ccccc2)c1,/,/,/,57.3
O=C(/C=N/NC(=O)c1ccc(Cl)cc1Cl)c1ccccc1,.,.,/,56.7
COc1cccc(CN2CC(C(=O)NCCCCc3ccccn3)CCC2=O)c1 (centres undefined),/,/,/,.
CC(=O)c1cccc(NC(=S)NC(=O)c2cccc(C)c2)c1,.,.,.,64.2
CCCCNC(=O)c1c(CSc2ccc(Cl)cc2)noc1C(=O)NCc1ccccc1,/,/,/,.
CCS(=O)(=O)Nc1ccc2[nH]c(=O)[nH]c2c1,.,.,.,78
O=C(Nc1ccc(Nc2ccccc2)cc1)c1cc([N+](=O)[O-])ccc1Cl,/,/,/,134
COc1cc(SC)ccc1C(=O)Nc1cccc(C2OCCCO2)c1,/,/,/,.
NNC(=O)c1ccc([N+](=O)[O-])c(CS(=O)(=O)c2ccc(Cl)cc2)c1,.,.,.,57.4
CCOC(=O)c1c(C)[nH]c(C(=O)Nc2ccc(C)c(Cl)c2)c1C,.,.,.,63.3
CCOc1ccc2nc(SCC(=O)Nc3ccc4[nH]c(=O)[nH]c4c3)[nH]c2c1,/,/,/,.
C=C(C(=O)c1ccccc1)C(C)C(=C)C(=O)c1ccccc1,.,.,.,79
CC1=C(C(=O)Nc2ccccc2)C(c2ccc(C)cc2)N=C(Nc2nc3ccccc3o2)N1 (centres undefined),.,.,.,62
Cc1c(OCC(=O)NCCCn2ccnc2)ccc2c3c(c(=O)oc12)CCCC3,/,/,/,57
O=C(NCCc1ccc(Cl)cc1)c1cc2ccccn2n1,.,.,/,.
O=C(N/N=C/C(Br)=C\c1ccccc1)c1n[nH]c2c1CCC2,.,.,.,211
O=C(Nc1ccc(Cc2ccncc2)cc1)c1ccc([N+](=O)[O-])o1,/,/,/,143.6
O=C(Nc1ccc(Cl)cc1)C1C2CCCCC21 (centres undefined),/,/,/,79
C=C(c1ccccc1O)n1ccnc1,/,/,/,.
SMILES,TNF death inh,L929 necroptosis,Hsp70 act,HSF-1 act
CCOC(=O)c1c(NC(=O)c2ccco2)n(C2CCCCC2)c2nc3ccccc3nc12,.,.,.,78
Cc1occc1C(=O)N/N=C/C(Br)=C/c1ccccc1,.,.,.,314
Cc1ccc(-c2noc(CCC(=O)Nc3ccccc3C)n2)cc1,.,.,.,.
Cc1cccc(NC(=O)c2ccc([N+](=O)[O-])s2)c1C,.,.,.,55.7
COc1cc(C)ccc1OCc1cc(C(=O)N(Cc2nccn2C)C(C)C)no1,/,/,/,57.9
CN(C)c1cccc(C(=O)OCC(=O)N(C)c2ccccc2)c1,/,/,/,.
COc1ccc(Nc2ccc([N+](=O)[O-])cc2[N+](=O)[O-])cc1,.,.,.,.
COc1ccc(C2NC(=O)CCC2[N+](=O)[O-])c(OC)c1 (centres undefined),/,/,/,55.9
CCCCCn1c(N2CCOCC2)nc2c1c(=O)n(CC(N)=O)c(=O)n2C,.,.,.,.
CCOC(=O)C1CCCN(C(=O)c2ccc(Cl)c(S(=O)(=O)N3CCCCC3)c2)C1 (centres undefined),.,.,.,79
O=[N+]([O-])c1cc(CN2CCCC2)ccc1Sc1ccc(Cl)cc1,.,.,.,.
Cc1cccc(OCC(=O)Nc2ccc(N3CCN(S(C)(=O)=O)CC3)cc2)c1C,.,.,.,57
O=C(Nc1nccs1)c1ccc(COc2ccccc2)o1,/,/,/,55.6
COc1cccc(NC(=O)c2ccnc(N3CCC(C(=O)NCc4ccccc4OC)CC3)c2)c1,/,/,/,111.2
Cc1ccc(NC(=O)NC(=S)NC(=O)c2ccccc2)cc1,.,.,.,54
COCCOCCn1c(/C=C/c2ccccc2)nc2ccccc21,.,.,.,60
CC(=O)Nc1ccc(NC(=O)c2ccc(NS(=O)(=O)c3cc(C(C)(C)C)cc(C)c3C)cc2)cc1,.,.,.,110
CCOC(=O)N1CCN(S(=O)(=O)c2ccc(F)c(C(=O)Nc3ccc(C(C)C)cc3)c2)CC1,.,/,.,68.6
COc1ccc2oc(C(=O)Nc3nc(-c4ccccn4)cs3)c(C)c2c1,/,/,/,.
COc1ccc(C(=O)NCc2nnc(SCC(=O)N3CCc4ccccc43)n2CCc2ccccc2)cc1,.,.,.,80
